Experimental data published in paper PMC7862700, “An all-to-all approach to the identification of sequence-specific readers for epigenetic DNA modifications on cytosine”.

Assays:
Assay in all cases: DAPPL (digital affinity profiling via proximity ligation, sequencing); 10 mM Tris-HCl pH 7.5, 50 mM NaCl, 1 mM DTT, 4% glycerol, room temperature, 30 min; GST-TFs on glutathione beads, 16-mer random dsDNA library, 0.1% formaldehyde crosslink after washing; high values mean tight binding
Details in all cases: protein: recombinant; tags: N-terminal GST; dsDNA, one strand shown
ERG = biological target: T1, ERG (Homo sapiens, UniProt P11308 1-479)
T1 sequence: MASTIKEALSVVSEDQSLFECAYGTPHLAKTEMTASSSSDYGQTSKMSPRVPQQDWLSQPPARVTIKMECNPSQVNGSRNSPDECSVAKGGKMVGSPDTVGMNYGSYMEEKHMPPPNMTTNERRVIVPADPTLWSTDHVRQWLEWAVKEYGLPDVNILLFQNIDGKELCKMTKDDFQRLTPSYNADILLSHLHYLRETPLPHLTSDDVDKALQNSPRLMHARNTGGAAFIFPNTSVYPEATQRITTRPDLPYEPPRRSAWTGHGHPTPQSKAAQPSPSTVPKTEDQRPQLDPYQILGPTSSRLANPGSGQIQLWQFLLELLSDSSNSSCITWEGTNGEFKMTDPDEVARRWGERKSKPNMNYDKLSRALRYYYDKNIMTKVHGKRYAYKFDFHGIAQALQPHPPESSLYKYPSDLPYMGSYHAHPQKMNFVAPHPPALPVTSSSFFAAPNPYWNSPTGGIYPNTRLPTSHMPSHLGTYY
How it was run: (§1)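 A tag-only sample was pooled with DNA-barcoded human transcription factors that had been expressed in yeast as GST fusions and captured on glutathione beads. The pools were incubated for 30 min at room temperature with 200 nmole of a random double-stranded 16-mer DNA library in Tris/NaCl/DTT/glycerol buffer, then washed, crosslinked with 0.1% formaldehyde, proximity-ligated (BsaI/T4 ligase, 1 h, 37 °C), PCR-amplified and sequenced on an Illumina NextSeq500. Binding signal is each hexamer's read frequency for a factor divided by its frequency for the tag-only sample.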

ELF1 = ELF1 (Homo sapiens, UniProt P32519 1-619)
How it was run: as §1

EHF = biological target: T2, EHF (Homo sapiens, UniProt Q9NZC4 1-300)
T2 sequence: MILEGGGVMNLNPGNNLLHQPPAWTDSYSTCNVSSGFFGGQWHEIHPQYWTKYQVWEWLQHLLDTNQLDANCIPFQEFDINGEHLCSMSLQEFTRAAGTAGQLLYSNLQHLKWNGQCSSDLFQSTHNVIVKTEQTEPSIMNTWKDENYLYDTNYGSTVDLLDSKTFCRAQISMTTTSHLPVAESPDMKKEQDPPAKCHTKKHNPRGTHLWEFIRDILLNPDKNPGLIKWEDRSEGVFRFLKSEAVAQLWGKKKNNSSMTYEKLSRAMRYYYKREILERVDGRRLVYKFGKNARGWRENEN
How it was run: as §1

SPIB = SPIB (Homo sapiens, UniProt Q01892 1-262)
How it was run: as §1

ETV5 = ETV5 (Homo sapiens, UniProt P41161 1-510)
How it was run: as §1

ELF4 = ELF4 (Homo sapiens, UniProt Q99607 1-663)
How it was run: as §1

ETV2 = biological target: T3, ETV2 (Homo sapiens, UniProt O00321 1-342)
T3 sequence: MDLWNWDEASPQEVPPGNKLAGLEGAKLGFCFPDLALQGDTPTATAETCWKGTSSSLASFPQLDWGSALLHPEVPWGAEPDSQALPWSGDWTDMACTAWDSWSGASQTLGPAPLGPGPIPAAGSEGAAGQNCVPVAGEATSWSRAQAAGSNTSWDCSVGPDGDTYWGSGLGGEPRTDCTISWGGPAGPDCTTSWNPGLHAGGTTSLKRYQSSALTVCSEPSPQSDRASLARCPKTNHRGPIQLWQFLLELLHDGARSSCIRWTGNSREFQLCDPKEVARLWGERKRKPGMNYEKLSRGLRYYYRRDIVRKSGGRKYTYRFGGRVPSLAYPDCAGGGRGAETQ
How it was run: as §1

ETV1 = ETV1 (Homo sapiens, UniProt P50549 1-477)
How it was run: as §1

ETS2 = biological target: T4, ETS2 (Homo sapiens, UniProt P15036 1-469)
T4 sequence: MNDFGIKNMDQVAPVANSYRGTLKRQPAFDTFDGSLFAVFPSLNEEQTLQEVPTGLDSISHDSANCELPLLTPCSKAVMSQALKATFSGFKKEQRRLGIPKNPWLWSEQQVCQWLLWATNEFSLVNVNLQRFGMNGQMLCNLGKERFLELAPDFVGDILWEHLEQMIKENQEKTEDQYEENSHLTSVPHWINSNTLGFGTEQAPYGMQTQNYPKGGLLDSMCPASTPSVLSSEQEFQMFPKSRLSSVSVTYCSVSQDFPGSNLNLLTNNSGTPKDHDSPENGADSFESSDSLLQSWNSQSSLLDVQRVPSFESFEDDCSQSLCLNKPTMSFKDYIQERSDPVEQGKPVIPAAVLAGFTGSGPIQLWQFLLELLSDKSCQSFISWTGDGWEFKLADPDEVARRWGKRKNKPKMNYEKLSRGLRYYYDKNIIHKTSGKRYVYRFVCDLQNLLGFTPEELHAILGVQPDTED
How it was run: as §1

ETV3 = biological target: T5, ETV3 (Homo sapiens, UniProt P41162-2 1-143)
T5 sequence: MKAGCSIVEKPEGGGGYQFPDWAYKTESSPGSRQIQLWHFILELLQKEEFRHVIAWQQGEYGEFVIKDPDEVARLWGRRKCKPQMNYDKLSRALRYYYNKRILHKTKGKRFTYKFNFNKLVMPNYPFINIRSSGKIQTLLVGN
How it was run: as §1

SPIB, sequence (Q01892 whole entry): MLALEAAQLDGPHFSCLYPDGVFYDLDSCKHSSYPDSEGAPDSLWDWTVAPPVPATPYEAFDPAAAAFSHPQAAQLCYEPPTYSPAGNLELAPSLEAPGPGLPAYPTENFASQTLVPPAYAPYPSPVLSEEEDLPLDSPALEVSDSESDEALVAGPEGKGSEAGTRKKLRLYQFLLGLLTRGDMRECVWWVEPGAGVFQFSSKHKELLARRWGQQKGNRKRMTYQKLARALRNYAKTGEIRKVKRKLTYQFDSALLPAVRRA
ELF1, sequence (P32519 whole entry): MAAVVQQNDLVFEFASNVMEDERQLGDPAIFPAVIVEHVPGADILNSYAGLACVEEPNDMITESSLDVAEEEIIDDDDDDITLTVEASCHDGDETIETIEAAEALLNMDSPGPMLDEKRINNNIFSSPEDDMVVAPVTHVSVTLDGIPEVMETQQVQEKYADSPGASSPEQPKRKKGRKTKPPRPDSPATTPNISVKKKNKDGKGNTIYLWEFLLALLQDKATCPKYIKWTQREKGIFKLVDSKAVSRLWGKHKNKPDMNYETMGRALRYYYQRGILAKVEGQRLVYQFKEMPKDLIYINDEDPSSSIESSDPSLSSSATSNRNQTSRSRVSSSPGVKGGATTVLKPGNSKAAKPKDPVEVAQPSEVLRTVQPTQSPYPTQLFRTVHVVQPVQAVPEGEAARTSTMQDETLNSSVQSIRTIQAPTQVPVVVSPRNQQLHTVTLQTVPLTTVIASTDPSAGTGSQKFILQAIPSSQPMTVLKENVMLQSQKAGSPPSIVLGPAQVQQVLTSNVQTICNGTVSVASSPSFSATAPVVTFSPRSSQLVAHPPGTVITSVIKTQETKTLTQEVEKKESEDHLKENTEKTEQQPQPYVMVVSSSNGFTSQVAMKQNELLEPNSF
ELF4, sequence (Q99607 whole entry): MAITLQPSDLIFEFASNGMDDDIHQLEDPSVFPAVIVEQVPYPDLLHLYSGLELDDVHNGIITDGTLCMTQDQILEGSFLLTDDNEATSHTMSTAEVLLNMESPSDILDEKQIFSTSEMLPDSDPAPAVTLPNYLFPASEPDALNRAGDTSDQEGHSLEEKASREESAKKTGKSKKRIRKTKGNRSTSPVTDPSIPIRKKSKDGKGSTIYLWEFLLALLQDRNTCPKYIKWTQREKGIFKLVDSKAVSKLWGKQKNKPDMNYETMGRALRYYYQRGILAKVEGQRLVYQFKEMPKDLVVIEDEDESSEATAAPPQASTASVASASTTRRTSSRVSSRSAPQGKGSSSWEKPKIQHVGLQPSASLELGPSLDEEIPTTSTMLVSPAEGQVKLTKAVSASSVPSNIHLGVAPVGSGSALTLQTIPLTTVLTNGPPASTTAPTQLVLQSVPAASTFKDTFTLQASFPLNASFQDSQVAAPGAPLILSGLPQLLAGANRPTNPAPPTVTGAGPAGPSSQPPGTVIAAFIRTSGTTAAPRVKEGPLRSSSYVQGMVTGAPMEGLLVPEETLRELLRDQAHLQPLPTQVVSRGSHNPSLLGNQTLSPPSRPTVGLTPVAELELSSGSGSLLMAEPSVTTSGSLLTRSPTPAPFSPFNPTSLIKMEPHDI
ETV5, sequence (P41161 whole entry): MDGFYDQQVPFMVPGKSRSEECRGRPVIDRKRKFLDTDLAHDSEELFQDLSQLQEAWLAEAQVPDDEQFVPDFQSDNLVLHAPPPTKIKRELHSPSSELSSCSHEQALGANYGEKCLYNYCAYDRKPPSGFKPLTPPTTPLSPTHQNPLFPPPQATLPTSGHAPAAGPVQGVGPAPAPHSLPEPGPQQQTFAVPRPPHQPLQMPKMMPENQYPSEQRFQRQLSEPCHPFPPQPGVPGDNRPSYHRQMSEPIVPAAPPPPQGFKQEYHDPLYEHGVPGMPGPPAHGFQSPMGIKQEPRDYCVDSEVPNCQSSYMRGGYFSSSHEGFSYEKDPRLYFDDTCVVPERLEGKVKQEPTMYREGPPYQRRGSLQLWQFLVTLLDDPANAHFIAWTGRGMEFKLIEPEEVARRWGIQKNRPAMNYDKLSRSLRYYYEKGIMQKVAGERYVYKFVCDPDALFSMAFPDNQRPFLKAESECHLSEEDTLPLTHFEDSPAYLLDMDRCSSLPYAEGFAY
ETV1, sequence (P50549 whole entry): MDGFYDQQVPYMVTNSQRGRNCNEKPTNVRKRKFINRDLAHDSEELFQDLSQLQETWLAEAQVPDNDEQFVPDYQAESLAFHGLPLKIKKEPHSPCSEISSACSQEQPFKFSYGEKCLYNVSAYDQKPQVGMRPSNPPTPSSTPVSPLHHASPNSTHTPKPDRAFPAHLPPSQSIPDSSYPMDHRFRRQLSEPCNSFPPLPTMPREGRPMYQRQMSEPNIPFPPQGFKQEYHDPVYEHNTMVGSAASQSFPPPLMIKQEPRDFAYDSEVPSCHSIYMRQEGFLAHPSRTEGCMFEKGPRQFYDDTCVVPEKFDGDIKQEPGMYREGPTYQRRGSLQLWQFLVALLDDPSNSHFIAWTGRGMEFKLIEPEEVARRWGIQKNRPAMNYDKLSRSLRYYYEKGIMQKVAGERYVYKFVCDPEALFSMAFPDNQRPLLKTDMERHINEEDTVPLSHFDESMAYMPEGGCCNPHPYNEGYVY

Sequence: GAACTG
- binding signal (ERG): 1.06 fold enrichment (6-mer frequency, TF over GST control)
- binding signal (ELF1): 1.02 fold enrichment (6-mer frequency, TF over GST control)
- binding signal (EHF): 1.01 fold enrichment (6-mer frequency, TF over GST control)
- binding signal (SPIB): 1.01 fold enrichment (6-mer frequency, TF over GST control)
- binding signal (ETV5): 1.05 fold enrichment (6-mer frequency, TF over GST control)
- binding signal (ELF4): 1.02 fold enrichment (6-mer frequency, TF over GST control)
- binding signal (ETV2): 1.02 fold enrichment (6-mer frequency, TF over GST control)
- binding signal (ETV1): 1.05 fold enrichment (6-mer frequency, TF over GST control)
- binding signal (ETS2): 1.02 fold enrichment (6-mer frequency, TF over GST control)
- binding signal (ETV3): 1.09 fold enrichment (6-mer frequency, TF over GST control)
